40 compounds from PubChem BioAssay (Tox21) can be followed below.

Results filed as inconclusive are left out. Active and inactive are the calls of the source. Calls follow the shape of the full dose curve.
% is scaled to controls: 0 for no effect and ±100 for the full control effect.

Sequence of Muscarinic acetylcholine receptor M1 (Homo sapiens) (P11229 whole entry, looked up): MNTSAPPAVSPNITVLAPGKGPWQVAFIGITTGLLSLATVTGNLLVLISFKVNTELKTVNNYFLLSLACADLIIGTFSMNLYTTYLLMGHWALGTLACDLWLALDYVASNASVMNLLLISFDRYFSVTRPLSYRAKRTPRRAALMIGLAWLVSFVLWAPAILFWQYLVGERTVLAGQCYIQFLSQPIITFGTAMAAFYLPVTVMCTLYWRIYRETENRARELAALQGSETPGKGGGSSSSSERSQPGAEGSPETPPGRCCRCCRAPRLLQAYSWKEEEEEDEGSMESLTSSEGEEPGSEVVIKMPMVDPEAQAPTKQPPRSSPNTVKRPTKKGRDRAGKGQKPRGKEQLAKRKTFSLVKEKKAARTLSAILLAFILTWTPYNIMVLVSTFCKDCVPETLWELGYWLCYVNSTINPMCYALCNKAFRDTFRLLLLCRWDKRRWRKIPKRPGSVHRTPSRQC

The assay has as its target Muscarinic acetylcholine receptor M1 (Homo sapiens) (UniProt P11229). The experiment in a line: Cholinergic receptor muscarinic 1 (CHRM1) small molecule antagonists, cell-based qHTS assay (AID 1963588). Also: nearly all actives have a fitted effect of over 40% in size. The conditions noted are these: CHRM1-CHO antagonist mode, calcium flux fluorescence; series mostly up to 61.5 µM; activity, negative = inhibition: at the top concentration. The source says:
National Center for Advancing Translational Sciences [NCATS]
Division of Preclinical Innovation [DPI]
U.S. Environmental Protection Agency [EPA]
National Institutes of Environmental Health Sciences [NIEHS]
National Toxicology Program [NTP]
U.S. Food and Drug Administration [FDA]
The CHRM1 is a muscarinic receptor. This receptor plays a crucial role in learning and memory processes and has long been identified as a promising therapeutic target for the improvement of cognitive decline in Alzheimer's disease (AD). The CHRM1-CHO cell line stably expressing human muscarinic acetylcholine receptor M1 (CHRM1) can be used for screening agonists and antagonists of interactions between CHRM1 and its ligands. The CHRM1-CHO Calcium Flux Assay is a homogeneous fluorescence-based assay for detecting the intracellular calcium level using FDSS kinetic plate reader system.
Tox21 Assay Protocol Summary:
CHRM1-CHO cells were dispensed at 1000 cells/3uL/well in 1536-well black-clear bottom plates using a Multidrop Dispenser. After the assay plates were incubated at a 37 C/5% CO2 incubator for 18 h, 3 uL of Dye Loading Buffer was transferred to the assay plate by a Flying Reagent Dispenser. The assay plates were incubated at 37 C for 1h. For antagonist mode, 23 nL of compounds dissolved in DMSO, positive controls or DMSO only was transferred to the assay plate by a pin tool. After 5 min incubation at room temperature, 1.5 uL of acetylcholine at 50nM was added to each well. The fluorescence intensity in the plates was measured using FDSS 7000EX kinetic plate reader for 3 min at 1 sec intervals. Each test compound was measured at 15 concentrations in three independent runs.
For orientation: qHTS replaces the single test concentration by a dilution series.
For the compound `COC(=O)CC#N`, the “activity, negative = inhibition” value was 22.8% (inactive).
The figure for `C/C=C(\C)C=O` is -3.3% (inactive); for `CC(=O)Nc1cc(S(=O)(=O)O)cc2cc(S(=O)(=O)O)c(N=Nc3ccccc3)c(O)c12` it is 16.3% (inactive); for `CCCCCCCCCCCCCC=O` it is 4.29% [at 5.58 µM] (inactive).
The same measure for `CCC1(C)C(=O)N(Cl)C(=O)N1Cl` (stereo not given): 1.05% (inactive).
`O=C1c2ccccc2C(=O)C1c1ccc2ccccc2n1`: the “activity, negative = inhibition” value is 11.9% [at 28.3 µM] (inactive).
The figure for `O=C(O)c1ccc(Cl)c(Cl)c1` is 10.3% (inactive); for `c1ccc(CN(CC2=NCCN2)c2ccccc2)cc1` it is 5.68% [at 28.3 µM] (inactive).
The same measure for `O=C1C=CCCC1`: 8.37% (inactive).
Regarding `Cn1cnc2ncnc(N)c21`, the “activity, negative = inhibition” value is 24.7% [at 28.3 µM] (inactive).
The figure for `Cc1ccccc1C(=O)O` is -21.1% (inactive).
The figure for `c1ccc2c(CC3=NCCN3)cccc2c1` is 1.89% [at 28.3 µM] (inactive); for `C=CS(=O)(=O)O` it is 4.94% (inactive); for `CC(N)C(=O)OC(C)(C)Cc1ccc(Cl)cc1` (stereo not given) it is 2.93% [at 28.3 µM] (inactive).
Take `COc1ccccc1N1CCN(CC(O)COc2cc(OC)c(OC)c(OC)c2)CC1` (stereo not given): the “activity, negative = inhibition” value is 10.5% [at 28.3 µM] (inactive).
As for `O=C(O)Cc1sc(-c2ccccc2)nc1-c1ccc(Cl)cc1`, the “activity, negative = inhibition” value is -12% [at 28.3 µM] (inactive).
`CN(C)C(=O)Nc1ccc(Oc2ccc(Cl)cc2)cc1`: the “activity, negative = inhibition” value was -21.9% (inactive).
The figure for `C=C(C)C1CCC(C)CC1O` (stereo not given) is -5.64% (inactive); for `CS(=O)(=O)c1ccc(-c2cn3ccccc3n2)cc1` it is 16% [at 28.3 µM] (inactive); for `C/C(=N\[Si](C)(C)C)O[Si](C)(C)C` it is -1.67% (inactive).
On to `CC(C)=CCC/C(C)=C/C=N/O`, for which the “activity, negative = inhibition” value is 8.37% (inactive).
The figure for `O=C(O)c1cc(Cl)cc(Cl)c1` is 9.12% (inactive); for `CN1CCN(C2=Nc3ccccc3Oc3ccc(Cl)cc32)CC1` it is -11.5% [at 28.3 µM] (inactive); for `Brc1c2ccccc2cc2ccccc12` it is -17.8% (inactive).
Turning to `OCCC(F)(F)C(F)(F)C(F)(F)C(F)(F)C(F)(F)C(F)(F)C(F)(F)C(F)(F)F`, the “activity, negative = inhibition” value was 7.37% (inactive).
The same measure for `CC(C)=CCC[C@H](C)CCO`: -7.77% (inactive).
The same measure for `CC(C)=CC(=O)O`: -23.7% (inactive).
The figure for `CN(C)CCOCCN(C)CCO` is -9.71% (inactive).
Take `CCO[Si](CC)(OCC)OCC`: the “activity, negative = inhibition” value was -4.27% (inactive).
For `NS(=O)(=O)c1cc(C(=O)NN2C[C@H]3[C@H]4CCC(C4)[C@H]3C2)ccc1Cl`, the “activity, negative = inhibition” value is -9.03% [at 28.3 µM] (inactive).
The same measure for `CC(=O)CC(C)C`: -12.6% (inactive); for `COC(C)(C)CCCC(C)CC=O` (stereo not given): 15.7% (inactive).
The figure for `CCCCOc1cc(C(=O)OCCN(CC)CC)ccc1N` is -31% [at 28.3 µM] (inactive); for `Clc1cc(Cl)c(Cl)nc1Cl` it is -5.12% (inactive).
In the case of `N#Cc1ccc(C/C(=N/NC(=O)Nc2ccc(OC(F)(F)F)cc2)c2cccc(C(F)(F)F)c2)cc1`, the “activity, negative = inhibition” value was -29.5% (inactive).
The figure for `Cc1c(C2(c3cc(Br)c(O)c(Br)c3C)OS(=O)(=O)c3ccccc32)cc(Br)c(O)c1Br` is 17% (inactive); for `CCOC(=O)c1cccnc1` it is -0.864% [at 28.3 µM] (inactive).
The same measure for `CN(C)CCn1nnnc1SCC1=C(C(=O)O)N2C(=O)[C@@H](NC(=O)Cc3csc(N)n3)[C@H]2SC1`: 6.45% [at 28.3 µM] (inactive); for `CC(C)C[P+](C)(CC(C)C)CC(C)C`: -7.7% (inactive).
The same measure for `Cc1cc(S(=O)(=O)O)c(N)cc1Cl`: 6.69% (inactive).
